Source: PubChem (National Center for Advancing Translational Sciences (NCATS))
This is a sample that favours compounds with a hit; in the whole collection about 3% have one here.
LDHA block: qHTS assay for inhibitors of human lactate dehydrogenase; actives 0.15% (n = 480,000); activity change, % (values are at about 110 or 230 µM); L-lactate dehydrogenase A chain (Homo sapiens), P00338; purified LDHA, NADH/diaphorase-resazurin fluorescence; stronger effect = lower value; in the data active = activity change below about -30%; inconclusive = mostly about -25% to -30%
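Human LDH5 at 2 nM final in Tris HCl pH 7.4 with 0.06 mM NADH and 0.2 mM pyruvate, reacted 5 minutes at room temperature. Remaining NADH coupled via diaphorase/resazurin; resorufin fluorescence read at 0 and 20 minutes, normalized to enzyme-free and DMSO wells.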
KCNH2 3.1 inh: qHTS for Inhibitors of KCHN2 3.1: Mutant qHTS; Potassium voltage-gated channel subfamily H member 2, brain isoform KCNH2 3.1 (human); actives 0.95% (n = 340,000); AID 720553, 2013; U2OS KCNH2 3.1, thallium flux FluxOr; stronger effect = lower value; activity change, % (tested at about 1.8 µM);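 active = maximum activity change below -70%; inconclusive = maximum activity change from -70% to -50%; inactive = maximum activity change above -50%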;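 note: thallium influx rate constant from kinetic fluorescence after stimulation buffer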
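We transduce U2OS cells with the mutant 3.1 virus, culture them overnight, load FluxOr with Red40 quencher for 45 min, then add stimulation buffer and read kinetically for 2 min to derive a normalized rate constant.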
hERG WT inh: qHTS for Inhibitors of KCHN2 3.1: Wildtype qHTS; Voltage-gated inwardly rectifying potassium channel KCNH2 (Homo sapiens), Q12809; U2OS, BacMam KCNH2, thallium flux FluxOr; stronger effect = lower value; activity change, % at 1.84 µM; actives 0.37% (n = 340,000);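 active = maximum activity change below -70%; inconclusive = maximum activity change between -70% and -50%; inactive = maximum activity change above -50%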
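U2OS cells transduced with wild-type KCNH2 virus are loaded with FluxOr dye for 45 min, and thallium flux is measured in kinetic reads before and after stimulation buffer. Rate constants are normalized to DMSO controls.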
ClpP mod: qHTS Assay for Activators of ClpP; purified B. subtilis ClpP, FRET peptide cleavage, 20 min; actives 1.9% (n = 340,000); ATP-dependent Clp protease proteolytic subunit (Bacillus subtilis (strain 168)), P80244; Potency, µM (top dose mostly 57.5 µM); AID 651965, 2013; active = well fitted falling curve with a large enough effect; inconclusive = small, poorly fitted or top-dose-only effect; inactive = no such curve, though single readings can be large or run the other way; note: the source files actives as falling curves though it sought activators and does not explain the sign; nearly all actives have a fitted effect of over 65% in size
Target sequence (P80244 whole entry, looked up): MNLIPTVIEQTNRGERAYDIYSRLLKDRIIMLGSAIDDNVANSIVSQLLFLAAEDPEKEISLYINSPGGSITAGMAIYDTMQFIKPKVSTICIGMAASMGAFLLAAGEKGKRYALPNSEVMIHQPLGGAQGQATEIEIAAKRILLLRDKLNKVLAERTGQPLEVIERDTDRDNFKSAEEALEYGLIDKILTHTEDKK
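Buffer: 100 mM Tris/HCl pH8, 100 mM KCl, 0.05% low protease BSA, 2.5% glycerol, 0.01% Tween-20. ClpP 10 microg/mL final; 20 min RT; delta FRET normalized to ADEP and DMSO controls.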
BCR signal inh: qHTS Assay to Find Inhibitors of Chronic Active B-Cell Receptor Signaling; Potency, µM (series often up to 46.1 µM), hits mostly inhibitors; ABC-DLBCL IkBa-CBG/CBR reporter, luminescence ratio, 4 h; actives 0.05% (n = 340,000); AID 493014, 2011; active = well fitted inhibition curve with a large enough effect in the signal ratio, with a control signal flat, not every such curve was filed as active; inconclusive = small, poorly fitted or top-dose-only effect, or effect the other way, or a change in a side signal; the % refers to the signal ratio
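Concentration-response series (up to 46 uM) were applied to TMD8 dual-reporter cells for 4 h at 37C with doxycycline. Green/red ratio, after filter-overlap correction, defined %Activity; red signal alone was normalised to basal cells and zero luminescence.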
ALOX12 inh: Primary qHTS assay for inhibitors of human arachidonate 12S-lipoxygenase (ALOX12): Round 2 | AID 1671190, 2021 | Polyunsaturated fatty acid lipoxygenase ALOX12 (Homo sapiens), P18054 | actives 1.1% (n = 580,000) | Potency, µM (titrated, usually from 108 µM), usual class: inhibitors | purified 12hLO, xylenol orange hydroperoxide absorbance; active = well fitted inhibition curve with a large enough effect; inconclusive = small, poorly fitted or top-dose-only effect, or another doubt; inactive = no such curve, though single readings can be large or run the other way
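Hydroperoxide product was detected by ferrous iron/xylenol orange as the 573 to 405 nm absorbance ratio. Arachidonic acid at 40 uM (final) was turned over for 30 min at room temperature by 150 nM human 12hLO, pH 7.0 Hepes buffer, after 15 min compound preincubation.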
Hits are given with their value; ! = not active in a repeat.

What do the screens show for `CCc1ccc(NC(=O)Cn2c(-c3ccc(F)cc3)cc(C(C)=O)c2C)cc1`?
LDHA block: inactive; ALOX12 inh: inactive

Results for N#Cc1nc(-c2ccco2)oc1NCc1ccccc1 ?
LDHA block: inactive; ALOX12 inh: inactive

What do the screens show for `CCCCCn1nc(C(=O)Nc2nc3ccccc3s2)c2ccccc2c1=O`?
LDHA block: inactive; ALOX12 inh: inactive

What do the screens show for `COc1ccc(OC)c(N=c2oc3cc(O)ccc3cc2C(N)=O)c1`?
LDHA block: inactive; KCNH2 3.1 inh: inactive; hERG WT inh: inactive; ClpP mod: 28µM; BCR signal inh: inconclusive; ALOX12 inh: inactive

Results for COC(=O)c1[nH]c2ccc(C)cc2c1NC(=O)CN1CCCC(C)(C)C1 ?
LDHA block: inactive; KCNH2 3.1 inh: inactive; hERG WT inh: inactive; ClpP mod: 18µM; BCR signal inh: inactive; ALOX12 inh: inactive

How did Cc1cccc(C)c1-c1nc(C(=O)NCCc2ccc(Cl)cc2)n2ccccc12 do in these assays?
ALOX12 inh: inactive

What do the screens show for `Cc1ccc(-n2c(C)c(C)c3c2ncn2nc(-c4ccncc4)nc32)cc1`?
LDHA block: inactive; ALOX12 inh: inactive

Results for CC(=O)NCCC(=O)Nc1cc(S(=O)(=O)N2CCCCC2)ccc1Oc1ccccc1 ?
LDHA block: inactive; KCNH2 3.1 inh: inactive; hERG WT inh: -71; ClpP mod: inactive; BCR signal inh: inconclusive; ALOX12 inh: inactive

Results for COc1ccc(CCn2c(N)c(S(=O)(=O)c3cccs3)c3nc4ccccc4nc32)cc1OC ?
LDHA block: inactive; KCNH2 3.1 inh: inactive; hERG WT inh: inactive; ClpP mod: inactive; BCR signal inh: inconclusive; ALOX12 inh: inactive

Results for CCn1nc(C)c(/C=N/NC(=O)c2ccc3c(c2)c(C)c(C)n3Cc2ccccc2)c1C ?
LDHA block: inactive; KCNH2 3.1 inh: inconclusive; hERG WT inh: inactive; ClpP mod: 10µM; BCR signal inh: inactive; ALOX12 inh: inactive

Results for CCCCCNC(=O)C(c1ccccc1F)n1c(=O)c(-c2ccco2)nc2ccccc21 (stereo not given) ?
LDHA block: inactive; ClpP mod: inconclusive; ALOX12 inh: 20µM

How did O=C(NC(=S)Nc1cccc(NC(=S)NC(=O)c2ccccc2)c1)c1ccccc1 do in these assays?
LDHA block: inactive; KCNH2 3.1 inh: inactive; hERG WT inh: inactive; ALOX12 inh: 14µM

How did O=C(Nc1cccc2c1CCCC2)c1cc(Cl)nc(Cl)c1 do in these assays?
LDHA block: inactive; ALOX12 inh: inactive

Results for CCOC(=O)c1c(NC(=O)C[n+]2ccc(Cc3ccccc3)cc2)sc(C)c1C ?
LDHA block: inactive; KCNH2 3.1 inh: inactive; hERG WT inh: inactive; BCR signal inh: inconclusive; ALOX12 inh: 45µM

Results for CC1CCN(S(=O)(=O)N(C)Cc2ccc3c(c2)OCO3)CC1 ?
LDHA block: inactive; ALOX12 inh: inactive

How did O=C(c1cccc(C(F)(F)F)c1)N1CCCC1c1ccco1 (stereo not given) do in these assays?
LDHA block: inactive; ALOX12 inh: inactive

What do the screens show for `CC(C)c1ccc(-c2csc(NC(=O)COCc3nc4ccccc4c(=O)[nH]3)n2)cc1`?
LDHA block: inactive; ALOX12 inh: inactive

How did Cc1cccc(/C=N/NC(=O)c2cccs2)n1 do in these assays?
LDHA block: inactive; ALOX12 inh: inactive

What do the screens show for `O=C(O)c1ccc(CSc2nnnn2-c2ccc(F)cc2)cc1`?
LDHA block: inactive; KCNH2 3.1 inh: inactive; hERG WT inh: inactive; BCR signal inh: inactive; ALOX12 inh: inactive
